Bioassay records (PubChem)
G9a inh: blocks human histone lysine methyltransferase G9a | 350,000 tested, 8.8% active | G9a H3K9 monomethylation, AlphaScreen, 2 h | Q96KQ7 | Potency, µM (doses to about 102 µM), for the others: at the top dose activity, negative = inhibition, hits mostly inhibitors; note: potency is the fitted concentration of half-maximal effect; % is set by controls: 0 for no effect and ±100 for the full control effect; nearly all actives have a fitted effect of over 75% in size
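Enzyme 20 nM + cpd, 15 min RT; add b-H3K9 pep 500 nM / SAM 20 uM; 2 h RT; anti-H3K9me1 Ab 0.5 ug/mL + SA donor / anti-rabbit acceptor beads 20 ug/mL each, 10 min; AlphaScreen read.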
PI5P4Ka inh: inhibitors of human PI5P4K alpha; 330,000 tested, 1.2% active; PI5P4Kalpha enzyme, ADP-Glo luminescence, 60 min; stronger effect = lower value; max response, %; AID 652105; active = max response of -50% or lower; inconclusive = between -30% and -50%; inactive = -30% or higher; note: value at the top dose of about 77 µM; % is set by controls: 0 for no effect and ±100 for the full control effect
Target sequence (P48426 whole entry, looked up): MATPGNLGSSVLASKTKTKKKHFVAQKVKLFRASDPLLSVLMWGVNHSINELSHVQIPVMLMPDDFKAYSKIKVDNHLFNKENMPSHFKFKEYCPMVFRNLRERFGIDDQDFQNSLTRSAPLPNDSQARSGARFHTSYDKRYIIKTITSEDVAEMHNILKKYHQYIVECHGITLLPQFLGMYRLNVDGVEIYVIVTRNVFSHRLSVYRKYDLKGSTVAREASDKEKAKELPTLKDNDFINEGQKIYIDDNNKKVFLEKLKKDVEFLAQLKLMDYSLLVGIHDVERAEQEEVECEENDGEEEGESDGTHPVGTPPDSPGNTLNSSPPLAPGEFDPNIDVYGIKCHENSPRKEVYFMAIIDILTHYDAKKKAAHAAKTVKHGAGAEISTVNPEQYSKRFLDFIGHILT
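qHTS, 1536-well: enzyme/substrate mix, compound by pin tool, 5 microM ATP final; RT 60 min; ADP-Glo reagents 1 (45 min) then 2 (30 min); luminescence.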
JMJD2A Tudor: blocks the human JMJD2A Tudor domain; 390,000 tested, 4.4% active; AID 504339; AlphaScreen JMJD2A-Tudor / H3K4me3 peptide binding; Potency, µM (titrated, usually from 114 µM), for the others: at the highest dose activity change, negative = inhibition, usual class: inhibitors; O75164; note: potency is the fitted concentration of half-maximal effect; % is set by controls: 0 for no effect and ±100 for the full control effect; nearly all actives have a fitted effect of over 50% in size
BAZ2B block: blocks human BAZ2B | Q9UIF8 | AlphaScreen BAZ2B-H3K14Ac peptide displacement | Potency, µM (top dose mostly 114 µM), for inactives: at the highest dose activity change, negative = inhibition, most hits filed as inhibitors | 360,000 tested, 4.4% active | AID 504333; note: potency is the fitted concentration of half-maximal effect; % is set by controls: 0 for no effect and ±100 for the full control effect; nearly all actives have a fitted effect of over 60% in size
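BAZ2B 50 nM plus b-H3(5-23)K14Ac 50 nM, PBS pH 7.4/0.01% Tween-20, 30 min RT; compound added (max 110 uM), 30 min RT; streptavidin donor/Ni-chelate acceptor beads 10 ug/mL final, 20 min dark; AlphaScreen read.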
HP1b chromo inh: inhibitors of HP1-beta chromodomain binding to methylated histone tails. P83916. AlphaScreen HP1-beta / biotin-H3K9me3 peptide binding. Potency, µM (doses to about 114 µM), for inactives: top-dose activity change, negative = inhibition, most hits filed as inhibitors. 390,000 tested, 0.56% active. AID 540317; note: potency is the fitted concentration of half-maximal effect; nearly all actives have a fitted effect of over 70% in size
Target sequence (P83916 whole entry, looked up): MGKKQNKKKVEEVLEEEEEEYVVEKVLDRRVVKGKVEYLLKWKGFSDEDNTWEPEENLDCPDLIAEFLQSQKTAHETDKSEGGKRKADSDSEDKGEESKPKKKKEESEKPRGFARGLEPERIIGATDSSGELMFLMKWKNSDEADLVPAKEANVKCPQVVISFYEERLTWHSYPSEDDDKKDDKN
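AlphaScreen: HP1-beta (50 nM) preformed 30 min with biotin-H3(1-18)K9me3 peptide (50 nM) in PBS pH 7.4, 0.01% Tween-20. Compound added for 30 min at RT, then streptavidin donor/nickel chelate acceptor beads (10 ug/mL) for 30 min.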
L3MBTL1 block: blocks human L3MBTL1; Q9Y468; AlphaScreen L3MBTL1–H3K9me1 peptide binding; Potency, µM (highest dose often 57.1 µM), inactives show top-dose activity, negative = inhibition, most hits filed as inhibitors; 230,000 tested, 0.66% active; note: potency is the fitted concentration of half-maximal effect; % is set by controls: 0 for no effect and ±100 for the full control effect; nearly all actives have a fitted effect of over 60% in size
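Read-out is AlphaScreen signal from streptavidin donor and nickel chelate acceptor beads (10 ug/mL final each) bridging L3MBTL1 (50 nM) and biotinylated K9-monomethylated H3(1-15) peptide (75 nM), after 30 min compound exposure at room temperature.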
Numbers without * were called inactive; ? = inconclusive; / = no result shown; [ ] = dose if it differs, or a comment. A selection: hits, their analogues and other compounds. The true share with any hit is near 11%. Unless noted, calls come from the whole dose curve; as a rule, active = well fitted inhibition curve with a large enough effect; inconclusive = small, poorly fitted or top-dose-only effect; inactive = no such curve, though single readings can be large or run the other way.

SMILES	G9a inh	PI5P4Ka inh	JMJD2A Tudor	BAZ2B block	HP1b chromo inh	L3MBTL1 block
CCOc1ccc(-c2cc(OC(=O)c3ccc(OC)cc3)c3c(C)oc(C)c3c(=O)c2)cc1	?	/	-29.9%	-32.1%	17.1%	/
COc1cc(NC(=O)NCCN2CCN(c3ccc(Cl)cc3)CC2)ccc1C	?	19.7	-33.0%	?	-18.6%	-19.9%
CC1(C)CC(=O)C2=C(C1)c1c(ccc3ccccc13)NC2c1ccco1 (stereo not drawn)	50.1µM*	/	?	?	4.8%	/
O=C(O)c1ccc(/C=C2\SC(=S)N(NC(=O)c3ccccc3[N+](=O)[O-])C2=O)cc1	?	?	-19.1%	-3.0%	16.2%	/
Cc1c2ccccc2cc(Cc2ccccc2)[n+]1C	28.2µM*	0.1	-1.0%	-12.5%	27.6%	-9.2%
CNc1c(NC(=O)c2cc(OC)cc(OC)c2)c(=O)oc2ccccc12	15.3%[59 µM]	/	-2.4%	2.1%	32.6%	/
O=C1C(NS(=O)(=O)c2cccs2)=C(N2CCOCC2)C(=O)c2ccccc21	39.8µM*	-9.9	?	39.8µM*	?	-14.6%
CC(=O)Nc1sc2c(c1CN1CCN(c3ccc(F)cc3)CC1)CCCC2	44.7µM*	2.3	?	50.1µM*	-36.0%	/
CCn1c(/C=C2/C(=O)N(C)c3ccccc32)nc2ccccc2c1=O	50.1µM*	0.6	-28.3%[57.1 µM]	35.5µM*	?	?
CCSc1ncnc2sc3c(c12)CCC3	63.6%	/	65.7%	60.9%	110.5%	/
CCN1CCN(CCCNC(=O)c2ccc3c(c2)N(Cc2ccc(C)cc2)CCS3)CC1	?	-0.8	?	?	-11.6%	/
O=c1ccn([C@@H]2O[C@H](COP(=O)(O)O)[C@@H](O)[C@H]2O)c(=O)[nH]1	32.5%[59 µM]	/	/	/	/	/
CCNc1ncc2nc(-c3cccs3)c(=O)n(Cc3cccs3)c2n1	-3.5%[0.501 µM]	/	/	/	/	/
O=[N+]([O-])c1ccc(Cl)c(/C=N/n2c(-c3ccncc3)n[nH]c2=S)c1	3.98µM*	-0.5	3.16µM*	-1.2%	13.6%	/
COc1ccc(/C=C/C(=O)Nc2sc(Cc3ccccc3)c(C)c2C(N)=O)cc1	-21.0%[59 µM]	-0.8	-26.0%	-0.8%	25.7%	5.0%
CC(C)OCCCn1c(=O)c2ccccc2n2c(-c3ccc(F)c(F)c3)nnc12	?	/	?	50.1µM*	-25.5%	/
C(=C\c1ccccc1)/CN1CCN(Cc2ccc3c(c2)OCO3)CC1	/	5.6	1.26µM*	50.1µM*	?	-12.0%
[O-]/C(=C(\C(=S)NCCN1CCOCC1)[n+]1ccccc1)c1ccc(Cl)s1	25.1µM*	-16.4	-31.0%	?	-4.5%	-22.7%
CCNc1nc(Cl)nc(NCc2ccccc2)n1	68.7%[59 µM]	-0.2	-9.0%	-7.7%	36.9%	3.7%
O=C(CCc1cn(Cc2ccccc2Cl)c2ccccc12)NC1CCCCC1	-34.3%[59 µM]	/	-4.8%	-8.5%	28.5%	/
CCOC(=O)c1sc(N2C(=O)C(O)=C(C(=O)c3ccco3)C2c2ccco2)nc1C (stereo not drawn)	8.91µM*	-9.4	15.8µM*	?	?	/
Cn1c(-c2ccc([N+](=O)[O-])cc2)nc2ccccc21	-9.8%	6.0	-22.4%	1.5%	58.0%	11.2%
N#Cc1cc(N2CCCCC2)c([N+](=O)[O-])cc1C#N	2.4%	0.7	2.4%	-12.3%	47.8%	0.8%
NS(=O)(=O)c1cc2c(cc1Cl)NC(CSCc1ccccc1)=NS2(=O)=O	-125.6%[59 µM]	-2.4	0.0%	89.1µM*	15.0%	-14.1%
Cn1c(=O)[nH]c(NC2CCCCC2)c(N=O)c1=O	?	1.9	89.1µM*	?	44.6%	12.4%
SMILES	G9a inh	PI5P4Ka inh	JMJD2A Tudor	BAZ2B block	HP1b chromo inh	L3MBTL1 block
CC(NC(=O)c1ccc(Cn2cc([N+](=O)[O-])cn2)cc1)c1ccccc1 (stereo not drawn)	-9.4%[59 µM]	-8.9	50.1µM*	8.0%	8.7%	-1.3%
O=C(C1=C(O)C(=O)N(CCN2CCOCC2)C1c1ccc([N+](=O)[O-])cc1)c1cccs1 (stereo not drawn)	?	4.2	44.7µM*	-7.0%	22.8%	/
COc1cc(N)c2ncccc2c1OC	/	-2.3	-27.6%	/	-11.4%	/
CC/C(=C\c1oc2cc3ccccc3cc2[n+]1CC)Nc1ccccc1	5.62µM*	0.1	-17.3%	79.4µM*	42.5%	6.5%
Cn1c(=O)[nH]c(NC2CCCCC2)c([N+](=O)[O-])c1=O	1.1%[59 µM]	-13.3	-6.0%	-2.1%	32.6%	5.3%
COc1ccc(NC(=O)c2ccc(Cc3ccc(C)cc3)o2)cc1	?	-4.7	0.0%[57.1 µM]	4.0%	27.5%	-0.2%
